PubChem BioAssay

Assay: small-molecule binders of probe aNOTCH3, primary screen, biochemical, small-molecule microarray, 635/667 nm fluorescence (AID 1120);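 note: probe is a biotin-tagged antibody raised against NOTCH3 rather than NOTCH3 protein; score merges spot fluorescence near 667 nm with spot signal to noise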
Conditions: higher = more signal

Question: For `COc1cc(CO)ccc1OC(C)=O`, which composite z-score is on record?
Answer: 0.262

Question: For `COc1ccc(C#Cc2ccc3c(c2)[C@]2(C(=O)N3)[C@H](c3ccc(O)cc3)N3[C@H](c4ccccc4)[C@H](c4ccccc4)OC(=O)[C@H]3[C@@H]2C(=O)N2CCCCCCC2)cc1`, which composite z-score is on record?
Answer: 1.84

Question: For `CN1C=C(C(=O)OCCS(C)(=O)=O)C(C(=O)OCCS(C)(=O)=O)=CC(CCCO)=CC1C1CC1` (stereo unspecified), which composite z-score is on record?
Answer: -0.0613

Question: Which composite z-score does the source give for `COCCOC(=O)N1C(=O)[C@@]2(c3cc(C#CCC(C(=O)OC)C(=O)OC)ccc31)[C@H](c1ccc(O)cc1)N1[C@H](c3ccccc3)[C@H](c3ccccc3)OC(=O)[C@H]1[C@@H]2C(N)=O` here?
Answer: -0.0647

Question: With `COc1ccc(NN2C(C(O)c3ccc(OC)c(OCc4ccccc4)c3)C=CC3C(=O)N(C4CCCCC4)C(=O)C32)cc1` (stereo unspecified) as the compound, how does the composite z-score read?
Answer: 0.252

Question: Which composite z-score does the source give for `CC(C)N1CC=CC23O[C@@H]4C=CCOC(=O)[C@@H]4[C@H]2C(=O)N(CCO)[C@@H]3C1=O` (stereo partly specified) here?
Answer: -0.299

Question: With `O=C1c2ccccc2[C@@]2(Cc3ccccc3N(Cc3ccccc3)C2=O)[C@H](c2ccc(CO)cc2)N1C1CCCCC1` as the compound, how does the composite z-score read?
Answer: -0.141

Question: With `CO[C@H]1O[C@H](CO)[C@@H](OC(=O)Nc2ccc3c(c2)OCO3)[C@H](OC(=O)Nc2ccccc2)[C@H]1OC(=O)Nc1ccccc1` as the compound, how does the composite z-score read?
Answer: 0.0773

Question: Which composite z-score does the source give for `CC(C)C[C@@H]1NC(=O)[C@@H]2C[C@H](C(=O)NCCCCCC[N+](C)(C)C)[C@H](c3ccc(O)cc3)N2C1=O` here?
Answer: 0.0562

Question: For `N#Cc1ccc(NN2C(C(O)C3CCCCC3)C=CC3C(=O)N(c4ccccc4)C(=O)C32)cc1` (stereo unspecified), which composite z-score is on record?
Answer: 0.459

Question: For `O=c1oc(-c2ccccc2)nc2cc(Br)ccc12`, which composite z-score is on record?
Answer: -0.0647

Question: Which composite z-score does the source give for `COC(=O)[C@@]1(Cc2ccc(OC)cc2)[C@H]2c3cc(C(=O)N(C)C)n(Cc4c(OC)[nH]cc(C)c4=O)c3C[C@H]2CN1C(=O)c1ccccc1` here?
Answer: 1.04

Question: For `CC(C)NC(=O)[C@@H]1c2ccccc2C(=O)N(Cc2ccccc2)[C@H]1c1ccc(CO)cc1`, which composite z-score is on record?
Answer: 0.0237

Question: With `O=C1C=CC(=O)[C@@H]2CC(COc3ccccc3)=C3[C@@H](CCc4ccccc4)OB(O)C[C@@H]3[C@H]12` as the compound, how does the composite z-score read?
Answer: -0.0647

Question: With `C=CCC(OC(C)=O)[C@@H]1[C@@H](N(Cc2cccc3ccccc23)C(=O)c2cccc3ccccc23)c2cc(OCCCO)ccc2N1C(=O)c1ccc2ccccc2n1` (stereo partly specified) as the compound, how does the composite z-score read?
Answer: 0.0556

Question: With `O=C1[C@]2(CO)C=C(Br)[C@@H](C[C@@H]2c2ccccc2)[C@@]12CO2` as the compound, how does the composite z-score read?
Answer: -0.0763

Question: With `COCC1=C2[C@@H](CCc3ccccc3)OB(O)C[C@@H]2[C@@H]2C(=O)N(Cc3ccccc3)C(=O)[C@@H]2C1` as the compound, how does the composite z-score read?
Answer: -0.102

Question: With `CCOC(=O)C1=CC[C@@H](c2ccccc2)N(S(=O)(=O)c2ccc(C)cc2)[C@H]1C(=O)OCC` as the compound, how does the composite z-score read?
Answer: 0.421

Question: Which composite z-score does the source give for `Cc1ccccc1C(O)C1C=CC2C(=O)N(C)C(=O)C2N1Nc1ccccc1` (stereo unspecified) here?
Answer: 0.0674

Question: Which composite z-score does the source give for `C=CCC(OC(C)=O)[C@@H]1[C@@H](N(Cc2ccc(-c3ccccc3)cc2)C(=O)Cc2ccc(OC)cc2)c2cc(OCCCO)ccc2N1C(=O)c1ccc2ccccc2n1` (stereo partly specified) here?
Answer: 0.0522

Question: For `CCN(CC)c1ccc(N2CC=CC34O[C@@H]5C=CCCOC(=O)C5[C@H]3C(=O)N(CCCCCO)[C@@H]4C2=O)cc1` (stereo partly specified), which composite z-score is on record?
Answer: 0.0522

Question: With `C[C@]1(C(=O)NCc2ccccc2)c2ccccc2C(=O)N(Cc2ccc(OC(F)(F)F)cc2)[C@H]1c1ccc(CO)cc1` as the compound, how does the composite z-score read?
Answer: -0.211

Question: With `CC(=O)Nc1cc(Br)ccc1C(=O)O` as the compound, how does the composite z-score read?
Answer: -0.0142

Question: For `COC(=O)C[C@H]1O[C@]2(C(=O)N(Cc3ccccc3)c3ccc(NC(C)=O)cc32)[C@@H](C)[C@@H]1[Si](C)(C)c1ccc(OC)cc1`, which composite z-score is on record?
Answer: 0.0485

Question: Which composite z-score does the source give for `COCCOC(=O)N1C(=O)[C@@]2(c3cc(C#CCC(C(=O)OC)C(=O)OC)ccc31)[C@H](C(=O)N1CCN(c3ncccn3)CC1)[C@H]1C(=O)O[C@H](c3ccccc3)[C@H](c3ccccc3)N1[C@@H]2c1ccc(OCCO)cc1` here?
Answer: 0.0097

Question: With `O=c1cccc(C=Cc2ccccc2)o1` as the compound, how does the composite z-score read?
Answer: -0.178

Question: For `CCCCC(CC)C(O)C1C=CC2C(=O)N(c3ccccc3)C(=O)C2N1Nc1ccccc1` (stereo unspecified), which composite z-score is on record?
Answer: 0.206

Question: With `COc1ccc([Si](C)(C)[C@@H]2[C@@H](CC(=O)N(CCO)Cc3ccccc3)O[C@]3(C(=O)N(C)c4ccccc43)[C@H]2C)cc1` as the compound, how does the composite z-score read?
Answer: 0.0964

Question: Which composite z-score does the source give for `CC(C)C[C@@H]1NC(=O)[C@H]2C[C@@H](C(=O)NCCCCCNC(=O)CS)[C@@H](c3cccc(OCCO)c3)N2C1=O` here?
Answer: 0.191

Question: For `O=C(OCCF)C1=CCC(c2cccc(Cl)c2)O1` (stereo unspecified), which composite z-score is on record?
Answer: -0.191

Question: Which composite z-score does the source give for `O=C(O)[C@@]1(Cc2ccccc2)N=C(c2ccc(OCCCO)cc2)O[C@H]1c1ccccc1` here?
Answer: -0.0932
